Measurements published in PubChem BioAssay (NCATS).
Inconclusive results are not listed. Where a call stands in place of a potency, no number is given. Activity calls are given as the source filed them. Calls come from the whole dose curve.

Test: Cytotoxicity counterscreen for inhibitors of SARS-CoV-2 cell entry (AID 1645845); note: nearly all actives have a fitted effect of over 50% in size
Details: cell viability (SARS-CoV-2 entry assay cells); series mostly up to 57.1 µM
Outline: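 Expi293F/hACE2 cells seeded overnight; cpd pin-transferred in DMSO, 1 h preincubation, + media, 48 h 37 C 5% CO2; ATPLite 1step luminescence; normalized to cells and no cells.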
Potency is the fitted concentration of half-maximal effect.

Row | Structure (SMILES) | Potency
1 | NC(=S)N/N=C/c1ncccc1N | inactive
2 | Nc1cc(C(F)(F)F)c(-c2nc(N3CCOCC3)nc(N3CCOCC3)n2)cn1 | 10 µM (active)
3 | COc1ccc2c(c1)C(c1ccc(F)cc1)=C(CN1CCCC1)CO2 | inactive
4 | Cc1ccc(-n2nc(C(C)(C)C)cc2NC(=O)NCc2cc(F)ccc2Oc2ccc3c(cnn3CCO)c2)cc1 | inactive
5 | CC1(C)OCCn2c1nc1c(N3CCOCC3)nc(-c3cnc(N)nc3)nc12 | inactive
6 | O=C(C(c1ccccc1)c1ccccc1)N1CCN(CC(O)COc2cccc3ncccc23)CC1 (stereo not given) | inactive
7 | CN(C)c1cc(NC(=O)CNC(C)(C)C)c(O)c2c1C[C@H]1C[C@H]3[C@H](N(C)C)C(=O)C(C(N)=O)=C(O)[C@]3(O)C(=O)C1=C2O | inactive
8 | Cc1[nH]c(/C=C2\C(=O)Nc3ccc(F)cc32)c(C)c1C(=O)NC[C@H](O)CN1CCOCC1 | inactive
9 | CSC[C@H]1CN(Cc2c[nH]c3c(N)ncnc23)C[C@@H]1O | inactive
10 | COc1cc(OC)cc(N(CCNC(C)C)c2ccc3ncc(-c4cnn(C)c4)nc3c2)c1 | inactive
11 | Cc1cc(N2CCOCC2)ccc1Nc1nc(NC2CCCCC2)c2[nH]cnc2n1 | inactive
12 | Cc1ccc(-c2nn(C(C)(C)CNC(=O)c3ccncc3)c3ncnc(N)c23)cc1 | inactive
13 | Cc1[nH]c(/C=C2\C(=O)Nc3ccccc32)c(C)c1CCC(=O)O | inactive
14 | CNc1nc(-c2ccc3c(N)n[nH]c3c2)cc(N2C[C@@H](C(=O)NC3CCCCC3)CC[C@H]2C)n1 | inactive
15 | CO[C@H]1/C=C/O[C@@]2(C)Oc3c(C)c(O)c4c(O)c(c(/C=N\N5CCN(C6CCCC6)CC5)c(O)c4c3C2=O)NC(=O)/C(C)=C\C=C\[C@H](C)[C@H](O)[C@@H](C)[C@@H](O)[C@@H](C)[C@H](OC(C)=O)[C@@H]1C | inactive
